# Data published in article PMC11006913.
# Positions count from the first letter of the chain named.
# How the values were obtained:
# Experiment in all cases: PBM; 200 nM protein, PBS
# Details in all cases: dsDNA, one strand shown
# [1] = biological target: NKX2-5 (Homo sapiens, UniProt P52952 125-210, R139K)
# [2] = biological target: HOXB9 (Homo sapiens, UniProt P17482 171-250, T197M)
# [3] = biological target: HOXC9 (Homo sapiens, UniProt P31274 178-260, K195R)
# [4] = biological target: T1, VENTX (Homo sapiens, UniProt O95231 78-163)
# T1 sequence: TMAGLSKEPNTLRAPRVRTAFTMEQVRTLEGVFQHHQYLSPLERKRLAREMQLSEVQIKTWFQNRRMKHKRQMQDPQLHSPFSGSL
# [5] = biological target: T2, PAX4 (Homo sapiens, UniProt O43316 9-242, R200K)
# T2 sequence: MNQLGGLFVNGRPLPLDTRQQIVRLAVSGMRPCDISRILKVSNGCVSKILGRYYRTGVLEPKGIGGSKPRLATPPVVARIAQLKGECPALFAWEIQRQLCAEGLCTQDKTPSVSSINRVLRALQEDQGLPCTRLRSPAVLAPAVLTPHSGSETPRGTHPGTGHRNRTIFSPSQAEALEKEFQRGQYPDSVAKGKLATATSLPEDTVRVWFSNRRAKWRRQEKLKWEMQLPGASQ
# [6] = biological target: T3, VENTX (Homo sapiens, UniProt O95231 78-163, Y115F)
# T3 sequence: T1 sequence with Y38F
# [7] = biological target: T4, PAX4 (Homo sapiens, UniProt O43316 9-242)
# T4 sequence: T2 sequence with K192R
# [8] = biological target: HOXB9 (Homo sapiens, UniProt P17482 171-250)
# [9] = biological target: T5, PAX4 (Homo sapiens, UniProt O43316 9-242, R200Q)
# T5 sequence: T2 sequence with K192Q
# [10] = biological target: HOXC9 (Homo sapiens, UniProt P31274 178-260, R193K)
# [11] = biological target: HOXA2 (Homo sapiens, UniProt O43364 129-215, R185K)
# [12] = biological target: T6, PAX4 (Homo sapiens, UniProt O43316 9-242, F177V)
# T6 sequence: T2 sequence with F169V, K192R
# [13] = biological target: HOXC10 (Homo sapiens, UniProt Q9NYD6 254-340, K271E)
# [14] = biological target: T7, PAX4 (Homo sapiens, UniProt O43316 9-242, F177Y)
# T7 sequence: T2 sequence with F169Y, K192R
# [15] = biological target: VAX1 (Homo sapiens, UniProt Q5SQQ9 86-172)
# [16] = biological target: HOXB9 (Homo sapiens, UniProt P17482 171-250, R186Q)
# [17] = biological target: HOXC9 (Homo sapiens, UniProt P31274 178-260, R222W)
# [18] = biological target: T8, PAX4 (Homo sapiens, UniProt O43316 9-242, R227W)
# T8 sequence: T2 sequence with K192R, R219W
# [19] = biological target: HOXA2 (Homo sapiens, UniProt O43364 129-215, Y150S)
# [20] = biological target: HOXA2 (Homo sapiens, UniProt O43364 129-215)
# HOXA2 (Homo sapiens, UniProt O43364 129-215), sequence (O43364 129-215): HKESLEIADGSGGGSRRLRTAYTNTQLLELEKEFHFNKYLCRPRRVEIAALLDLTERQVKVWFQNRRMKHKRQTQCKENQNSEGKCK
# HOXA2 (Homo sapiens, UniProt O43364 129-215, R185K), sequence (O43364 129-215 R185K): as the sequence (O43364 129-215) above, with R57K counted along it
# HOXC10, sequence (Q9NYD6 254-340 K271E): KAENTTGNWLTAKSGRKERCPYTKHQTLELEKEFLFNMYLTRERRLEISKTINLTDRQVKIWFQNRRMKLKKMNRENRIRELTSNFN
# HOXB9 (Homo sapiens, UniProt P17482 171-250, R186Q), sequence (P17482 171-250 R186Q): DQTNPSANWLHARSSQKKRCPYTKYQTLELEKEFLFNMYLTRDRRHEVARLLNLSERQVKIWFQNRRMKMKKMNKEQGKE
# HOXC9 (Homo sapiens, UniProt P31274 178-260, R193K), sequence (P31274 178-260 R193K): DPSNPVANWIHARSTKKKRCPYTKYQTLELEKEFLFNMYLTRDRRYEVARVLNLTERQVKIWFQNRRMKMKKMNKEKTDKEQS
# NKX2-5, sequence (P52952 125-210 R139K): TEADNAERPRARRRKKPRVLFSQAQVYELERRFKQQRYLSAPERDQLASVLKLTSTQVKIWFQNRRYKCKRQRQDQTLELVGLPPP
# VAX1, sequence (Q5SQQ9 86-172): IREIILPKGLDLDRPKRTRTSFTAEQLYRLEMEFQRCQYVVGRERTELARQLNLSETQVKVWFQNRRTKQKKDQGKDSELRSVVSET
# HOXB9 (Homo sapiens, UniProt P17482 171-250, T197M), sequence (P17482 171-250 T197M): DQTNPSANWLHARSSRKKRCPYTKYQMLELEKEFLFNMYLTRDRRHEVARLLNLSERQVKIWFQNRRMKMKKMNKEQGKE
# HOXA2 (Homo sapiens, UniProt O43364 129-215, Y150S), sequence (O43364 129-215 Y150S): as the sequence (O43364 129-215) above, with Y22S counted along it
# HOXB9 (Homo sapiens, UniProt P17482 171-250), sequence (P17482 171-250): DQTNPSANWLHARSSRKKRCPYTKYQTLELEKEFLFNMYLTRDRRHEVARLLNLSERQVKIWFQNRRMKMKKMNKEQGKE
# HOXC9 (Homo sapiens, UniProt P31274 178-260, R222W), sequence (P31274 178-260 R222W): as the sequence (P31274 178-260 R193K) above, with K16R, R45W counted along it
# HOXC9 (Homo sapiens, UniProt P31274 178-260, K195R), sequence (P31274 178-260 K195R): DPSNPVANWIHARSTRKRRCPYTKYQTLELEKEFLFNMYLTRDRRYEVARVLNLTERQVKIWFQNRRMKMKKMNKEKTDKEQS
sequence,measurement,setting,value
GCCGACCC,binding signal,[1],"8.84 upbm affinity estimate (log intensity, higher = more binding, comparable within an allelic series)"
GCCCTCTA,binding signal,[1],"10.4 upbm affinity estimate (log intensity, higher = more binding, comparable within an allelic series)"
AATTAATA,binding signal,[2],"10.3 upbm affinity estimate (log intensity, higher = more binding, comparable within an allelic series)"
same,binding signal,[3],"12.8 upbm affinity estimate (log intensity, higher = more binding, comparable within an allelic series)"
same,binding signal,[4],"12.3 upbm affinity estimate (log intensity, higher = more binding, comparable within an allelic series)"
same,binding signal,[5],"12 upbm affinity estimate (log intensity, higher = more binding, comparable within an allelic series)"
same,binding signal,[6],"11.6 upbm affinity estimate (log intensity, higher = more binding, comparable within an allelic series)"
same,binding signal,[7],"12.5 upbm affinity estimate (log intensity, higher = more binding, comparable within an allelic series)"
same,binding signal,[8],"12 upbm affinity estimate (log intensity, higher = more binding, comparable within an allelic series)"
same,binding signal,[9],"12.3 upbm affinity estimate (log intensity, higher = more binding, comparable within an allelic series)"
same,binding signal,[10],"12.7 upbm affinity estimate (log intensity, higher = more binding, comparable within an allelic series)"
same,binding signal,[11],"13.1 upbm affinity estimate (log intensity, higher = more binding, comparable within an allelic series)"
same,binding signal,[12],"10.8 upbm affinity estimate (log intensity, higher = more binding, comparable within an allelic series)"
same,binding signal,[13],"12 upbm affinity estimate (log intensity, higher = more binding, comparable within an allelic series)"
same,binding signal,[14],"11.2 upbm affinity estimate (log intensity, higher = more binding, comparable within an allelic series)"
same,binding signal,[15],"12.9 upbm affinity estimate (log intensity, higher = more binding, comparable within an allelic series)"
same,binding signal,[16],"11.8 upbm affinity estimate (log intensity, higher = more binding, comparable within an allelic series)"
same,binding signal,[17],"11.3 upbm affinity estimate (log intensity, higher = more binding, comparable within an allelic series)"
same,binding signal,[18],"11.2 upbm affinity estimate (log intensity, higher = more binding, comparable within an allelic series)"
same,binding signal,[19],"11.1 upbm affinity estimate (log intensity, higher = more binding, comparable within an allelic series)"
same,binding signal,[20],"12.1 upbm affinity estimate (log intensity, higher = more binding, comparable within an allelic series)"
GGTAATTA,binding signal,[2],"10.6 upbm affinity estimate (log intensity, higher = more binding, comparable within an allelic series)"
same,binding signal,[3],"13.2 upbm affinity estimate (log intensity, higher = more binding, comparable within an allelic series)"
same,binding signal,[4],"13.2 upbm affinity estimate (log intensity, higher = more binding, comparable within an allelic series)"
same,binding signal,[5],"12 upbm affinity estimate (log intensity, higher = more binding, comparable within an allelic series)"
same,binding signal,[6],"12.6 upbm affinity estimate (log intensity, higher = more binding, comparable within an allelic series)"
same,binding signal,[7],"12.5 upbm affinity estimate (log intensity, higher = more binding, comparable within an allelic series)"
same,binding signal,[8],"12.3 upbm affinity estimate (log intensity, higher = more binding, comparable within an allelic series)"
same,binding signal,[9],"12.4 upbm affinity estimate (log intensity, higher = more binding, comparable within an allelic series)"
same,binding signal,[10],"13.1 upbm affinity estimate (log intensity, higher = more binding, comparable within an allelic series)"
same,binding signal,[11],"14.1 upbm affinity estimate (log intensity, higher = more binding, comparable within an allelic series)"
same,binding signal,[12],"10.7 upbm affinity estimate (log intensity, higher = more binding, comparable within an allelic series)"
same,binding signal,[13],"12.7 upbm affinity estimate (log intensity, higher = more binding, comparable within an allelic series)"
same,binding signal,[14],"11.1 upbm affinity estimate (log intensity, higher = more binding, comparable within an allelic series)"
same,binding signal,[15],"14.1 upbm affinity estimate (log intensity, higher = more binding, comparable within an allelic series)"
same,binding signal,[16],"12.2 upbm affinity estimate (log intensity, higher = more binding, comparable within an allelic series)"
same,binding signal,[17],"11 upbm affinity estimate (log intensity, higher = more binding, comparable within an allelic series)"
same,binding signal,[18],"11.1 upbm affinity estimate (log intensity, higher = more binding, comparable within an allelic series)"
same,binding signal,[19],"11 upbm affinity estimate (log intensity, higher = more binding, comparable within an allelic series)"
same,binding signal,[20],"13.4 upbm affinity estimate (log intensity, higher = more binding, comparable within an allelic series)"
AACGTGGG,binding signal,[1],"8.65 upbm affinity estimate (log intensity, higher = more binding, comparable within an allelic series)"
ACCGCGGG,binding signal,[1],"8.49 upbm affinity estimate (log intensity, higher = more binding, comparable within an allelic series)"
GCAATTAA,binding signal,[2],"10.5 upbm affinity estimate (log intensity, higher = more binding, comparable within an allelic series)"
same,binding signal,[3],"13.1 upbm affinity estimate (log intensity, higher = more binding, comparable within an allelic series)"
same,binding signal,[4],"12.8 upbm affinity estimate (log intensity, higher = more binding, comparable within an allelic series)"
same,binding signal,[6],"11.9 upbm affinity estimate (log intensity, higher = more binding, comparable within an allelic series)"
same,binding signal,[8],"12.6 upbm affinity estimate (log intensity, higher = more binding, comparable within an allelic series)"
same,binding signal,[9],"12 upbm affinity estimate (log intensity, higher = more binding, comparable within an allelic series)"
same,binding signal,[10],"13 upbm affinity estimate (log intensity, higher = more binding, comparable within an allelic series)"
same,binding signal,[11],"13.4 upbm affinity estimate (log intensity, higher = more binding, comparable within an allelic series)"
same,binding signal,[13],"12.6 upbm affinity estimate (log intensity, higher = more binding, comparable within an allelic series)"
same,binding signal,[15],"13.2 upbm affinity estimate (log intensity, higher = more binding, comparable within an allelic series)"
same,binding signal,[16],"12.4 upbm affinity estimate (log intensity, higher = more binding, comparable within an allelic series)"
same,binding signal,[17],"11.1 upbm affinity estimate (log intensity, higher = more binding, comparable within an allelic series)"
same,binding signal,[19],"10.8 upbm affinity estimate (log intensity, higher = more binding, comparable within an allelic series)"
same,binding signal,[20],"12.6 upbm affinity estimate (log intensity, higher = more binding, comparable within an allelic series)"
TAATTATA,binding signal,[2],"10.3 upbm affinity estimate (log intensity, higher = more binding, comparable within an allelic series)"
same,binding signal,[3],"12.8 upbm affinity estimate (log intensity, higher = more binding, comparable within an allelic series)"
same,binding signal,[4],"12.4 upbm affinity estimate (log intensity, higher = more binding, comparable within an allelic series)"
same,binding signal,[5],"11.7 upbm affinity estimate (log intensity, higher = more binding, comparable within an allelic series)"
same,binding signal,[6],"11.8 upbm affinity estimate (log intensity, higher = more binding, comparable within an allelic series)"
same,binding signal,[7],"12.2 upbm affinity estimate (log intensity, higher = more binding, comparable within an allelic series)"
same,binding signal,[8],"11.9 upbm affinity estimate (log intensity, higher = more binding, comparable within an allelic series)"
same,binding signal,[9],"12.1 upbm affinity estimate (log intensity, higher = more binding, comparable within an allelic series)"
same,binding signal,[10],"12.7 upbm affinity estimate (log intensity, higher = more binding, comparable within an allelic series)"
same,binding signal,[11],"13.7 upbm affinity estimate (log intensity, higher = more binding, comparable within an allelic series)"
same,binding signal,[12],"10.7 upbm affinity estimate (log intensity, higher = more binding, comparable within an allelic series)"
same,binding signal,[13],"12.2 upbm affinity estimate (log intensity, higher = more binding, comparable within an allelic series)"
same,binding signal,[14],"11 upbm affinity estimate (log intensity, higher = more binding, comparable within an allelic series)"
same,binding signal,[15],"13.3 upbm affinity estimate (log intensity, higher = more binding, comparable within an allelic series)"
same,binding signal,[16],"11.6 upbm affinity estimate (log intensity, higher = more binding, comparable within an allelic series)"
same,binding signal,[17],"11.2 upbm affinity estimate (log intensity, higher = more binding, comparable within an allelic series)"
same,binding signal,[18],"11.1 upbm affinity estimate (log intensity, higher = more binding, comparable within an allelic series)"
same,binding signal,[19],"11.1 upbm affinity estimate (log intensity, higher = more binding, comparable within an allelic series)"
same,binding signal,[20],"13 upbm affinity estimate (log intensity, higher = more binding, comparable within an allelic series)"
CCCCAACG,binding signal,[1],"8.6 upbm affinity estimate (log intensity, higher = more binding, comparable within an allelic series)"
TTAATTAA,binding signal,[2],"10.4 upbm affinity estimate (log intensity, higher = more binding, comparable within an allelic series)"
same,binding signal,[3],"12.9 upbm affinity estimate (log intensity, higher = more binding, comparable within an allelic series)"
same,binding signal,[4],"12.8 upbm affinity estimate (log intensity, higher = more binding, comparable within an allelic series)"
same,binding signal,[5],"12.1 upbm affinity estimate (log intensity, higher = more binding, comparable within an allelic series)"
same,binding signal,[6],"12.1 upbm affinity estimate (log intensity, higher = more binding, comparable within an allelic series)"
same,binding signal,[7],"12.6 upbm affinity estimate (log intensity, higher = more binding, comparable within an allelic series)"
same,binding signal,[8],"12.3 upbm affinity estimate (log intensity, higher = more binding, comparable within an allelic series)"
same,binding signal,[9],"12.6 upbm affinity estimate (log intensity, higher = more binding, comparable within an allelic series)"
same,binding signal,[10],"12.7 upbm affinity estimate (log intensity, higher = more binding, comparable within an allelic series)"
same,binding signal,[11],"13.7 upbm affinity estimate (log intensity, higher = more binding, comparable within an allelic series)"
same,binding signal,[12],"11.2 upbm affinity estimate (log intensity, higher = more binding, comparable within an allelic series)"
same,binding signal,[13],"12.3 upbm affinity estimate (log intensity, higher = more binding, comparable within an allelic series)"
same,binding signal,[14],"11.6 upbm affinity estimate (log intensity, higher = more binding, comparable within an allelic series)"
same,binding signal,[15],"13.6 upbm affinity estimate (log intensity, higher = more binding, comparable within an allelic series)"
same,binding signal,[16],"12 upbm affinity estimate (log intensity, higher = more binding, comparable within an allelic series)"
same,binding signal,[17],"11.5 upbm affinity estimate (log intensity, higher = more binding, comparable within an allelic series)"
same,binding signal,[18],"11.4 upbm affinity estimate (log intensity, higher = more binding, comparable within an allelic series)"
same,binding signal,[19],"10.8 upbm affinity estimate (log intensity, higher = more binding, comparable within an allelic series)"
same,binding signal,[20],"13.1 upbm affinity estimate (log intensity, higher = more binding, comparable within an allelic series)"
CCTCTCGA,binding signal,[1],"11.2 upbm affinity estimate (log intensity, higher = more binding, comparable within an allelic series)"
CGCGAGCC,binding signal,[1],"8.97 upbm affinity estimate (log intensity, higher = more binding, comparable within an allelic series)"
ACGTCCCG,binding signal,[1],"8.76 upbm affinity estimate (log intensity, higher = more binding, comparable within an allelic series)"
